Test results reported in PMC13494018.

B1: d4r5_design_ppi_320_dldesign_0_cycle1_af2pred (protein)
chain: ATPEEQKKESDYFKEVQKLAKEKAEAAAADPEAKQLALNLPLAAADPEEGKKVAAQVDKRLAALKAAKAAAAA
B2: d4r5_design_ppi_266_dldesign_0_cycle1_af2pred (protein)
chain: GEEAKKALELAKKAVEEAKRGLALAKAGKLEEAAKELQKARELMAEALALGKKNPEVLEEVKKLAKEVKELIREAMEEAKKHR
B3: d4r5_design_ppi_435_dldesign_0_cycle1_af2pred (protein)
chain: SKSKKEAEKMREATRAFKEAGKAAAAAIASGETGEEAIAAARAKAEEVIKEAKEVGEGAGEFAEMLKENLDKALAAAS
B4: d4r5_design_ppi_375_dldesign_0_cycle0_af2pred (protein)
chain: KEKEMANKLQEKIEELYSAATPEQQSKVSEKIKEARKAAKEAVKKYKEDEEKGKELFKKAEEILEEGLKEAK
B5: d4r5_design_ppi_255_dldesign_0_cycle0_af2pred (protein)
chain: SEVEETKKKLAEASAELSELAAEADANPALAAAGKLAREALKKARELGKEGEENPEKALELYKKALEYAEKALKEVKALIEKAK
B6: d4r5_design_ppi_384_dldesign_0_cycle0_af2pred (protein)
chain: AVTWDEILDIQARANYYLSEAKKLTEEAYKEAKKLYEEARKHYGEAAKYLADAPKVGEEAKKKAAEHAKEAEKLVKELEELVKKAKE
B7: d4r5_design_ppi_378_dldesign_0_cycle0_af2pred (protein)
chain: AAAAAAAARAAMAAQAAANAAKAKEVFDKLAETYPEAKDEAKAKAAEVAAAFAATAAAGGDQAQLTANNNAAQDARSEVIAIANKK
B8: d4r5_design_ppi_307_dldesign_0_cycle0_af2pred (protein)
chain: SAEKKAREESEKLREELRKKKEEAIARVKAYLAEKAKKDPSKAAEYEAKAKEVEAGGSGTATAALKEVKAEEAAEAAAKAAAA
B9: d4r5_design_ppi_428_dldesign_0_cycle1_af2pred (protein)
chain: AAAAAETAAARERAARDLARAEAAAKAGKADPSKAPLAIAILEGVAERFEFYAKAAGPAAAAVAREAAERAKALAKEL
B10: d4r5_design_ppi_473_dldesign_0_cycle1_af2pred (protein)
chain: GEAKRKKAEALLERYKARAEELIEKAKASDYVTAESYAISVETRFTDFAAAAEKDPATKEVAKRAKKVGKEYVEKLKKIAEEKKAAE
B11: d4r5_design_ppi_312_dldesign_0_cycle1_af2pred (protein)
chain: DFEEAKKKAEEALKKLEELAKELGEEGKKLYEYAKKKFEKYSDDAASVEAAYYIIKGAYKKAEELLKEKKEKKKKEE
B12: d4r5_design_ppi_347_dldesign_0_cycle1_af2pred (protein)
chain: GREEEAKRVAEVILERLKDPKAQEAAKKTGEAGKAFLEAYELYKKDREAGIEYLAKEILKNPSWAQDFRENYAEEEAK
B13: d4r5_design_ppi_292_dldesign_0_cycle0_af2pred (protein)
chain: MKAKETAKALREAVKAAQEAVKAKGEEVKPEMSKLLEEAASSDAEETKKIAEEIKKKAKEVKEEKKKEEE
B14: d4r5_design_ppi_400_dldesign_0_cycle1_af2pred (protein)
chain: AAAEAAAKEAAKAKADELLKKAKESYEEAKKNKDNKELVFKYLADIEVKAAQADFLGAKDPYAKEKAKEIEKLAKEAEKILK
B15: d4r5_design_ppi_337_dldesign_0_cycle0_af2pred (protein)
chain: SHYEKAREYVKKAIKALKEGKEKEAKEYAKKAAEEIAKTDAEKAREIAKEMRKGVKEVGAGKVGGEMVALIQEARAEAAARNS
B16: d4r5_design_ppi_384_dldesign_0_cycle1_af2pred (protein)
chain: GITWDELMDIQADAFYYLSEAKKITPEAEAKAKELYQKSLEYYKKAAEYLAKAEEVGPEAKEEAKEYADKAAEEVEKLKKLVEEAKN
B17: d4r5_design_ppi_466_dldesign_0_cycle0_af2pred (protein)
chain: SEAEEILRETVERATAAAAAEDPALAPRVRAAAERAAEIAKSQKSIEAAAGVLEIFADRAAAASPAAAAVAREGARRLEELAK
B18: d4r5_design_ppi_448_dldesign_0_cycle0_af2pred (protein)
chain: MKEKLKKEAKEAEKKMEELIKKIEEANPEAGKVAREAREKGKASPKGREYTNKGISEAGKLAGPEVAPIAQEARQEAAAADAYKKII
B19: d4r5_design_ppi_343_dldesign_0_cycle1_af2pred (protein)
chain: GEEEEKKKKLNELQDEAAEAIGEVYLEAKKTGELELAKEVSKKVRKALKDPEEAKKAIEEAKKEAKKLKKKL
B20: d4r5_design_ppi_305_dldesign_0_cycle0_af2pred (protein)
chain: MEEKLKKEVEEALKKAEKAAKEAKASGDVKALKEAAMKANEAAAEARAYAAKSKDKETKKFAEEAAKKALELAKETVEAAKKAA
B21: d4r5_design_ppi_302_dldesign_0_cycle0_af2pred (protein)
chain: SEAEKLYAEALQYANIAKSAYEVNKEAGKEEYKEAKKYVEKLKEVDPEKGEEAEKEVEEKKAEAEKEYEKK
B22: d4r5_design_ppi_459_dldesign_0_cycle1_af2pred (protein)
chain: DLEALKEKYLKETKAAAEKAAKIDKKVGDELKDLAELIKEGYGVKGNYNKAKALAAKAEADAKKEAALKA
B23: d4r5_design_ppi_490_dldesign_0_cycle0_af2pred (protein)
chain: SKEEEAKKTGKEQVKKVKETAETGTAAETAETAQEARAELNEKAAEAGTEEARKIAEEAKKEIREIVKKKKEEEA
B24: d4r5_design_ppi_466_dldesign_0_cycle1_af2pred (protein)
chain: EEKKKILEEAAKEAAAAAKADNPELAPRVERLAKRAVEIGTKQKSVEAAAGVMENAADQAAAAAPAAAAVLKKGAEELEKLAK
B25: d4r5_design_ppi_292_dldesign_0_cycle1_af2pred (protein)
chain: SMAKELSEALREAVRAAREAVETRGEEVKEEMVELVYKAFDSDLEETKKIAEEIKRRAEEAREERRRRLE
B26: d4r5_design_ppi_266_dldesign_0_cycle0_af2pred (protein)
chain: HMLKKLALEKAKEALEKAKEGLKLAKEGKLEEAAKKLQEARELKAEALSLGKKEKSIKKIIEEKAKEVKKIIKEAQKEAKKKK
B27: d4r5_design_ppi_429_dldesign_0_cycle0_af2pred (protein)
chain: VEEAKKLGEEYIKKVKEAKDAKEALEIGEKAAKELVEKAKASEDGETAQAYLEAASEVKATALRQARKLEE
B28: d4r5_design_ppi_438_dldesign_0_cycle1_af2pred (protein)
chain: DLEELKRRAEQVELLVEMAEEEAKTGSKEEALALLNSAIRDAKEVAEEGAAYPEVSERAKAALERAEKIRKELLAS
B29: d4r5_design_ppi_375_dldesign_0_cycle1_af2pred (protein)
chain: AAKEMANELQELIEKLREASSVKDQNEVSKVIKEARKKAKEAIKAYEKDPELGKKLFEEAKEILEKALKKAE
B30: d4r5_design_ppi_307_dldesign_0_cycle1_af2pred (protein)
chain: GAREKAREESEKIRKELREKKKEAVAYVEAYLKKKAEANPEYAAEYEAKAEKVRNGGSGTATKALKEVKAEEAAEAAAKAAAA
B31: d4r5_design_ppi_284_dldesign_0_cycle1_af2pred (protein)
chain: AAAEVQAKLEAAAKKAEELAKDPALKEAAEAAAKALTAAKSLPPEEAAPALVATNNALQDARFEATEKAFK
B32: d4r5_design_ppi_497_dldesign_0_cycle0_af2pred (protein)
chain: KKEEVRKITEEAIEKMRTVEPEEAVNAVQDAQFEMQGLAPTAETRRKVARLASEAARLVATGEKVEEGIEKLREAGEYLIESL
B33: d4r5_design_ppi_332_dldesign_0_cycle1_af2pred (protein)
chain: DVEALVAEAVALIAGDPADAPAARAAAEAAAAALLDATLDDPAAVALLEALAAAAAANPHMADVAATLAKALATAKKIVADQKEATS
B34: d4r5_design_ppi_305_dldesign_0_cycle1_af2pred (protein)
chain: KEKEMKKEVKKALEEAKKAAEEAIKSGDVKKLKEAAVKAQEAATVAKYIASKAKDKEVKKEAKKAAKEALELAKKVAEEAKKAE
B35: d4r5_design_ppi_400_dldesign_0_cycle0_af2pred (protein)
chain: AAAAAAAKAAAKAAAEKDLKRAEEAYKNAKKNKDNKEIVFKNYAEIETKAARADALAAADPYAAEAAKKIKELAEEAEKILK
B36: d4r5_design_ppi_288_dldesign_0_cycle0_af2pred (protein)
chain: MTKAENAAKILEYAAEADALGDKETAKKLRELAKKAREATAEEAKKLAKEAEKLLKEAEEKKEKEEKEEKEKKEEEEKK
B37: d4r5_design_ppi_300_dldesign_0_cycle0_af2pred (protein)
chain: SEVEEKAKKLVKEAAESTPEEAKKKGREVVELAKEHPEVAPVAAKAADEAAEVAKKKDKEVYIILAKTSAQLDAIAA
B38: d4r5_design_ppi_438_dldesign_0_cycle0_af2pred (protein)
chain: SKEEMERRAEQVEKAVEGAEEEAKEGTPEEALALLRSVLRRAKEVAEESKKYPEVKKRAEKALERAEKIKKELLEK

The binders below were run against VTCN1, Q7Z7D3.
VTCN1, Q7Z7D3, sequence (Q7Z7D3 whole entry): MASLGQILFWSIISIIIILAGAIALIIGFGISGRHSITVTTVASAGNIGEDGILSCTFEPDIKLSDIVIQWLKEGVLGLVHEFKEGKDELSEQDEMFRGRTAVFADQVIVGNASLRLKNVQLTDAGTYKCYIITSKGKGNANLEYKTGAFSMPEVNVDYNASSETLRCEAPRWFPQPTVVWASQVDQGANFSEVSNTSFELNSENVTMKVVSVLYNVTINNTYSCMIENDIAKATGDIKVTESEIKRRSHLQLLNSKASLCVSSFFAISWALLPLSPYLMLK

Binding in a display sort, inactive:
B1 not found
B2 not found
B3 not found
B4 not found
B5 not found
B6 not found
B7 not found
B8 not found
B9 not found
B10 not found
B11 not found
B12 not found
B13 not found
B14 not found
B15 not found
B16 not found
B17 not found
B18 not found
B19 not found
B20 not found
B21 not found
B22 not found
B23 not found
B24 not found
B25 not found
B26 not found
B27 not found
B28 not found
B29 not found
B30 not found
B31 not found
B32 not found
B33 not found
B34 not found
B35 not found
B36 not found
B37 not found
B38 not found
